# Screening results from PubChem.
# HCMV inh – human cytomegalovirus inhibition; HFF cells, HCMV-luciferase reporter, 72 h; active compounds read low; activity change, negative = inhibition, % at 57.5 µM; 410,000 compounds, 4.5% hits; AID 1259415; in the data active = activity change below about -60%; inconclusive = no clear call, values can overlap the other calls; inactive = above about -39%
#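 Cell-based, HFFs, 1000 cells/well, 16 h 37C; cpds in DMSO + HCMV-luc, MOI 1 PFU/cell; 72 h 37C; OneGlo luminescence after 5 min RT; norm. to buffer vs Salinomycin 10uM.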
# MARV entry inh – blocks Marburg virus binding to or entry into cells | Marburg virus pseudotyped entry inhibition, cell reporter | 300,000 compounds, 1.8% hits | Potency, µM (highest dose often 37.8 µM), for inactives: top-dose activity change, negative = inhibition, usual class: inhibitors; calls by dose curve; tested in HEK293 cells; also: potency is read from the fitted curve at half-maximal effect
# FMDV antiviral – blocks foot and mouth disease virus; FMDV antiviral cell-based qHTS; Potency, µM (series often up to 57.9 µM), for inactives: at the highest dose activity change, negative = inhibition, hits mostly inhibitors; 410,000 compounds, 1.2% hits; calls by dose curve; tested in HEK293T cells; also: read-out not given here; potency is read from the fitted curve at half-maximal effect; nearly all actives have a fitted effect of over 45% in size
# Lassa entry inh – blocks Lassa virus binding to or entry into cells; Potency, µM (series often up to 37.9 µM), inactives show at the highest dose activity change, negative = inhibition, actives largely listed as inhibitors; AID 540256; Lassa virus pseudotype entry inhibition, cell reporter; 300,000 compounds, 1.2% hits; calls by dose curve; tested in HEK293 cells; also: potency is read from the fitted curve at half-maximal effect; nearly all actives have a fitted effect of over 50% in size
# * = called active by the depositor; ? = inconclusive; nt = not tested or not shown; ! = not active in a repeat; [ ] = another dose, or the depositor's remark. Rows were chosen to be rich in hits. Some 6.2% of all compounds tested hit in one or more screens of this group. % is scaled to controls: 0 for no effect and ±100 for the full control effect.
SMILES,HCMV inh,MARV entry inh,FMDV antiviral,Lassa entry inh
O=C(NCCc1ccccc1)c1ccc2c(c1)N(Cc1ccc(F)cc1Cl)C(=O)CS2,-16,?,-22%,5%[46.1 µM]
CCOc1ccccc1-n1c(SCC(=O)Nc2ccc(CC)cc2)nc2n[nH]c(C)c2c1=N,nt,?,-29%,10µM*
COc1ccc2[nH]cc(CCNc3ncncc3-c3cccnc3)c2c1,nt,nt,-21%,nt
CC(=O)Nc1ccc(C(=O)OCC(=O)N(c2ccccc2)C2CCS(=O)(=O)C2)cc1 (configuration not stated),1,nt,2%,nt
O=C(CSCc1ccc([N+](=O)[O-])cc1)N/N=C/c1ccncc1,-63*,25%[46.1 µM],-19%,6%
Cc1ccc(C(=O)NNC(=O)c2cccc(S(=O)(=O)N3CCOCC3)c2)cc1,2,nt,-8%,nt
Clc1ccc(-c2ccc(/C=N/Nc3cc(N4CCOCC4)nc(N4CCOCC4)n3)o2)cc1,-34,6.3µM*,?,6%
COc1ccc(CN(C)Cc2nc3scc(-c4ccccc4)c3c(=O)[nH]2)cc1OC,-60*,?,?,-19%
Cn1cc(CN2CCCC(CNC(=O)c3ccc4c(c3)OCO4)C2)c2ccccc21 (configuration not stated),52,7.9µM*,-2%,18%[46.1 µM]
CNC(=O)CSc1nc2cccnc2n1-c1ccc(F)cc1,19,7%,-11%,2%
CCCCC(CC)CNC(=O)/C=C/c1ccc(F)cc1 (configuration not stated),nt,-7%,nt,-22%
CCCCOc1ccc(-c2cc(C(=O)NNC(=S)NCC)c3ccccc3n2)cc1,-93*,1.5µM*,?,?
CC(C)(C)n1nnnc1C(c1cccnc1)N1CCN(c2ccccc2F)CC1 (configuration not stated),6,12%,-15%,3%
O=C(Cn1ncc2ccccc21)N1CCN(c2cccc(C(F)(F)F)c2)CC1,-17,-27%,nt,1%
Cc1sc(N)nc1-c1ccc2c(c1)OCCO2,31,nt,50%,nt
COc1ccc(NC(=O)CN(Cc2ccccc2)S(=O)(=O)c2ccc3nc(C)sc3c2)cc1,-10,nt,-21%,-15%[46.1 µM]
COc1ccc(C(=O)C(CN2CCOCC2)c2ccccc2)cc1 (configuration not stated),-99*,?,11µM*,13µM*
NS(=O)(=O)c1ccc(NC(=O)COC(=O)c2ccc3c(c2)OCCO3)cc1,-28,19%[46.1 µM],-13%,?
Cc1cccc(Cn2cnc3ccccc32)c1,-15,?,-8%,0%
O=C(Cc1nc(-c2ccc([N+](=O)[O-])cc2)cs1)Nc1ccccc1,-92*,4%,?,-2%
Cc1ccccc1NS(=O)(=O)c1cc(C(=O)Nc2cccc([N+](=O)[O-])c2)ccc1C,-95*,?,-71%,11µM*
COc1cc2c(cc1OC)C(C)N(C(=O)c1cc(C)on1)CC2 (configuration not stated),-66*,-25%,-20%,?
COc1ccc(C(C(=O)NC(C)(C)C)N(Cc2ccccc2)C(=O)CCC(=O)Nc2cc(C)on2)cc1 (configuration not stated),-64*,nt,11%,nt
COc1ccc(N(C(=O)c2ccc(F)cc2)C2=CC3CCC(C2)N3C)cc1 (configuration not stated),?,-17%,-14%,-15%
CCOC(=O)C1CCN(S(=O)(=O)c2nc3nc(C)cc(C)n3n2)CC1,41,6%,-2%,21%
SMILES,HCMV inh,MARV entry inh,FMDV antiviral,Lassa entry inh
COc1ccc(C)cc1NC(=O)CCCN1C(=O)CCC1=O,7,6%,22%,17%
Cc1ccc(OC(=O)CCC(=O)Oc2ccc(C)cc2C)c(C)c1,48,1%[46.1 µM],17%,-27%[46.1 µM]
O=[N+]([O-])c1ccc(C=Nc2ccc(Cl)c([N+](=O)[O-])c2)s1,-99*,nt,nt,nt
CCc1ccc2nc(N(CCCN(C)C)C(=O)c3ccc(S(=O)(=O)N4CCc5ccccc5C4)cc3)sc2c1,-62*,?,-18%,-17%
COc1ccc(-c2nc3scc(CCNS(=O)(=O)c4ccc(Oc5ccccc5)cc4)n3n2)cc1,-28,nt,5%,14%[46.1 µM]
O=C(Nc1ccc(O)c(-c2nc3ccccc3o2)c1)c1ccc(Br)cc1,-9,nt,-11%,4%[46.1 µM]
Cc1ccc(-c2nc3cc(C)ccc3o2)cc1,44,?,10µM*,14µM*
CCCn1c(N)c(C(=O)CN(C)CC(=O)Nc2ccccc2CC)c(=O)[nH]c1=O,-103*,nt,-29%,nt
Cc1ccc(-c2nc3cc(N)ccc3o2)cc1,173,?,-34%,?
COc1cccc(CN2CC(C(=O)N3CCCCCC3)CCC2=O)c1 (configuration not stated),-3,?,19%,13%
O=C(NCC1Cc2cc(-c3cncnc3)cc(Cl)c2O1)c1cccc(Cn2cccn2)c1 (configuration not stated),nt,nt,6%,nt
Cc1oc(-c2ccccc2Cl)nc1Cn1cccc1C1=NC(c2ccccc2)CO1 (configuration not stated),?,?,?,7.3µM*
Cc1ccc2[nH]cc(CCNC(=O)Nc3ccccc3)c2c1,-30,2%,?,?
CCOc1ncccc1C(=O)N(C)CC(=O)Nc1ccc(C)cc1,5,11%,0%,-3%
Cc1ccc(C(=O)Nc2cccc(-c3nc(CNC(=O)c4cccc(C)c4C)c(C)o3)c2)s1,nt,nt,-25%,nt
O=C(NCC(c1cccnc1)N1CCN(c2ccccc2F)CC1)Oc1ccccc1 (configuration not stated),-28,-16%,?,-9%
O=C(NCc1cn2ccsc2n1)c1c(F)cccc1Cl,13,nt,-3%,nt
COCCn1c(C)cc(C(=O)COC(=O)c2c(C)nn(Cc3ccccc3)c2C)c1C,-14,?,-3%,7.1µM*
CCOc1ccc(C2NC(=O)NC(C)=C2C(=O)OCc2ccccc2)cc1 (configuration not stated),11,-2%,?,-44%
COC(=O)CCc1cccc(CCC(=O)OC)c1,22,nt,-7%,nt
CCOC(=O)c1cc2cc(OC)ccc2n1C1CCN(CCc2ccccc2)CC1,7,nt,-7%,nt
CCCCc1nc2ccccc2c(N)c1CCC (tested in a mixture with another compound),-68*,18µM*,?,?
O=C(COc1ccccc1)NNc1c2ccccc2nc2ccccc12,-92*,11µM*,25µM*,?
O=C(C=Cc1cccc(Cl)c1)c1ccccc1,-3,?,5%,-1%[46.1 µM]
CCSc1nnc(-c2ccc(C)cc2)c2ccccc12,-62*,?,0%,?
SMILES,HCMV inh,MARV entry inh,FMDV antiviral,Lassa entry inh
C/C(=N/NC(=O)c1cccs1)c1ccc(NC(=O)COc2ccc(Cl)cc2)cc1,-14,?,-4%,10µM*
S=C(Nc1ccc(Cl)cc1Cl)NC1CCN(Cc2ccccc2)CC1,?,?,-39%,?
Cc1ccc(-c2nnc(SCC(=O)N/N=C/c3ccccc3C(=O)O)n2-c2ccc(C)cc2)cc1,?,nt,-23%,nt
CCC(=O)Nc1cccc(C(=O)/C=C/c2cc(Br)ccc2OC)c1,-104*,?,8.9µM*,11µM*
COc1ccc(-n2c(O)c(/C=C3\C=Nc4ccc(Br)cc43)c(=O)[nH]c2=O)c(OC)c1,106,?,25µM*,?
NC(=S)NN=Cc1nccc2c(C(F)(F)F)cccc12,-74*,nt,-11%,nt
